PLCg1 inh: inhibitors of human phospholipase C gamma1; 370,000 compounds, 0.84% hits; AID 720700; inhibition, % at 12.2 µM; purified PLC-gamma1, fluorogenic substrate, fluorescence; P19174; in the data active = inhibition above about 9.5%
Target sequence (P19174 whole entry, looked up): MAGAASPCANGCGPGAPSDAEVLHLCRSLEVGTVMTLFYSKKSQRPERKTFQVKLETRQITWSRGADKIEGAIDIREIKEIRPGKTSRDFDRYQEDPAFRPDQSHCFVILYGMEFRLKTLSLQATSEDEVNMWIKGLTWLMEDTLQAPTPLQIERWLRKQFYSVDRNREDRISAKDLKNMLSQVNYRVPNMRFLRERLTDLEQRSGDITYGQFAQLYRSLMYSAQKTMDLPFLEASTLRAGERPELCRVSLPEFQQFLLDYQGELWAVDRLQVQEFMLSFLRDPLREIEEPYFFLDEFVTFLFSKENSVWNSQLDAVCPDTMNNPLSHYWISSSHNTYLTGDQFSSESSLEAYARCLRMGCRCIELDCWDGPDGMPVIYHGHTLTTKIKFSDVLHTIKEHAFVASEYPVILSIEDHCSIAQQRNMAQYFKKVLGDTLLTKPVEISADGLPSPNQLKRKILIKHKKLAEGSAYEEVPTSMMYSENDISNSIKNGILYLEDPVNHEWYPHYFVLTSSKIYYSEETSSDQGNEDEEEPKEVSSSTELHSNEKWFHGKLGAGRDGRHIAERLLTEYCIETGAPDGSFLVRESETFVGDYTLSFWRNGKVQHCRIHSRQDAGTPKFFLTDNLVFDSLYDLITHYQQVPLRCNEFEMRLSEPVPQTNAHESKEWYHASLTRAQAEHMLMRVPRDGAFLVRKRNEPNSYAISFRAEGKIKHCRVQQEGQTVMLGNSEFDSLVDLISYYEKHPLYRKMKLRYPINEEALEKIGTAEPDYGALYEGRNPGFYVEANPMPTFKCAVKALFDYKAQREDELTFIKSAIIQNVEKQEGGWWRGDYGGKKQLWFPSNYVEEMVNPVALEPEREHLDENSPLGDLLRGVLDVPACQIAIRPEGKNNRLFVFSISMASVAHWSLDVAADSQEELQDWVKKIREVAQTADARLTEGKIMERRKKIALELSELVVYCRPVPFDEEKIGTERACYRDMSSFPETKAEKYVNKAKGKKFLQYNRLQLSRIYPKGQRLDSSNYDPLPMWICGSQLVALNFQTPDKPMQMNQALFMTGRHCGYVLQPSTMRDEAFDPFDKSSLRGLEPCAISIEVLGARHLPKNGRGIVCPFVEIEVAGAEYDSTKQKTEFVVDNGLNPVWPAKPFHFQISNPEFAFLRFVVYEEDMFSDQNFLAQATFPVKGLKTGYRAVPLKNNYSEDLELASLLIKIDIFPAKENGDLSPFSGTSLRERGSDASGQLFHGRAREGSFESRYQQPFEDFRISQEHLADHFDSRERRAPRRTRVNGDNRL
FAS TE block: inhibitors of human fatty acid synthase thioesterase domain; recombinant FAS-TE, OMFH fluorogenic substrate, fluorescence endpoint; inhibition, % at 15 µM; 360,000 compounds, 0.67% hits;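 active = compounds whose normalised, plate-corrected inhibition of enzyme fluorescence in the single-dose primary screen is 50% or more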;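 note: 0% = DMSO with enzyme and 100% = substrate without enzyme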
PLC-beta3 inh: PLC-beta3 (human) inhibition, primary screen | Q01970 | Purified PLC-beta3, fluorogenic substrate, fluorescence | inhibition, % at 12.2 µM | 370,000 compounds, 0.18% hits; in the data active = inhibition above about 11%;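 note: 0% = median of compound wells on plate and 100% = full blocker control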
Cardio protect: protects H9c2 cardiomyocytes from peroxide injury; 360,000 compounds, 0.63% hits; protection from H2O2 cell death, % at 20 µM; H2O2 injury protection, ATPLite, 2 h; AID 588492;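 active = compounds giving at least 50% protection of heart cells from peroxide-induced death in the single-dose screen, raw or plate-pattern-corrected value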;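 note: 0% = DMSO wells with peroxide and 100% = DMSO wells without peroxide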
Numbers without * were called inactive; . = not tested or not shown. Compounds with a hit are over-represented: about 2.2% of the library has one in this group of screens.

SMILES | PLCg1 inh | FAS TE block | PLC-beta3 inh | Cardio protect
COc1cccc(CN2CCN(C(=O)c3cc(-c4cccnc4)nc4ccc(C)cc34)CC2)c1 | -3 | 6 | -3 | 50*
CN1C(=O)C(CC(=O)O)S/C1=N\N=C\c1ccc(O)cc1O (stereo unspecified) | -39 | -7 | -55 | -6
O=C(NN=Cc1ccc(N2CCOCC2)s1)c1ccc([N+](=O)[O-])cc1 | 1 | 14 | 3 | 63*
COC(=O)[C@H](C(C)C)N(Cc1cn(CC2CCCCC2)nn1)S(=O)(=O)c1ccc(F)cc1Br | 4 | . | 1 | .
Oc1ccccc1O | -2 | 1 | 1 | 66*
O=C(COc1ccccc1)NCC(=O)NC1CCCCC1 | -1 | -4 | -7 | -4
O=C(N/N=C/c1cccc2ccccc12)c1ccncc1 | -9 | -3 | -11 | 7
O=C(Nc1ccccc1)OC1CC2CC1[C@H]1CCCCN1[C@H]2Cc1ccccc1 (stereo partly specified) | 0 | . | 0 | .
CCCCc1c(-c2ccccc2OC)ncn1Cc1ccc(F)c(F)c1 | 0 | . | -2 | .
Oc1ccc(/C=N/N=C/c2ccc(O)c(O)c2)cc1O | 4 | -3 | -1 | 52*
Oc1ccc(/C=N/Nc2nc(N3CCCC3)nc(N3CCCC3)n2)cc1O | -8 | -9 | -12 | 76*
CC(C)(C)c1ccc(C(=O)CSc2nc3ccccc3c(=O)[nH]2)cc1 | -28 | -1 | 2 | -5
COC(=O)[C@]12C[C@H](CC(=O)NCC3CCCCC3)C(=O)N(Cc3cccc4ccccc34)C1=C[C@H](C(C)(C)C)O[C@@H]2C | 1 | . | 5 | .
COc1cc(/C=N/NC(=O)c2[nH]nc3c2CCc2ccccc2-3)ccc1O | -20 | 8 | -17 | 54*
N#C/C(=C\c1ccc(O)c(O)c1)C(=O)N1CCc2ccccc21 | -3 | 2 | 0 | 77*
Cc1ccc2c(c1)nc1c3ccccc3nc(-c3ccccc3N)n21 | -43 | 1 | -58 | 58*
CCOc1cc(N2CCOCC2)c(OCC)cc1NC(=O)CN1CCc2ccccc2C1 | 8 | 4 | 11* | 15
O=C(N[C@H](Cc1ccccc1)C(=O)N1CCN(Cc2ccccn2)CC1)[C@H]1O[C@@H](n2ccc(=O)[nH]c2=O)[C@H](O)[C@@H]1O | 2 | . | 4 | .
Cc1ccc(S(=O)(=O)N2CCCC(C(=O)NCCN3CCC(Cc4ccccc4)CC3)C2)cc1 (stereo unspecified) | 1 | . | -1 | .
O=C(Nc1ccc2c(c1)OCO2)c1cc(C2CCCCN2C(=O)OCCF)on1 (stereo unspecified) | -2 | 2 | 3 | 5
Cc1ccc(NS(=O)(=O)c2cc(-c3n[nH]c(=O)c4ccccc34)ccc2C)cc1 | -1 | 12 | -3 | 50*
O=C(c1cc(=O)[nH]c2ccccc12)N1CCN(S(=O)(=O)c2ccc(Cl)cc2)CC1 | -29 | 1 | -34 | 88*
C=CCn1c(=O)[nH]c(=O)c2c(N)c(C(=O)c3ccc(OC)cc3)sc21 | -11 | 4 | -19 | -5
Cc1ccc(NC(=O)/C(=C\c2ccc([N+](=O)[O-])cc2)NC(=O)c2ccccc2)cc1 | 1 | 20 | -4 | -3
Nc1[nH]c(C(=O)c2ccccc2)c(-c2cccc3ccccc23)c1C(=O)c1cccs1 | -3 | . | -2 | .
SMILES | PLCg1 inh | FAS TE block | PLC-beta3 inh | Cardio protect
O=C1c2ccccc2C(=O)N1CCCCN(C(=O)c1cc([N+](=O)[O-])ccc1Cl)c1ccc(Cl)cc1 | 0 | 16 | -3 | 6
CN(C)c1ccc(C(C(=O)NCc2ccccc2)N(Cc2ccco2)C(=O)c2snc(C(N)=O)c2N)cc1 (stereo unspecified) | -2 | 14 | -20 | 78*
Cc1noc(C)c1COc1ccc(C(=O)OCc2nnc(-c3ccc(Cl)cc3)o2)cc1 | 12* | 21 | -1 | -26
C[C@@H]1CN([C@H](C)CO)C(=O)CCCn2nncc2CO[C@H]1CN(C)S(=O)(=O)c1ccc2c(c1)OCCCO2 | 3 | -8 | 2 | 1
CCC(=O)Nc1cc(C(=O)OCC(=O)c2ccc(Cl)cc2Cl)ccc1C | 8 | 0 | 2 | -3
CCCCCC(=O)N/N=C(\C)c1ccccn1 | -3 | -5 | 1 | 61*
COC(=O)C[C@@H]1C=C[C@@H](NC(=O)C2CCC2)[C@@H](CO)O1 | -3 | . | 2 | .
CC(C)(C)CCN1CCC(CN2CCNC(=O)C2=O)CC1 | 2 | -11 | 1 | 1
O=C(NNC(=S)NC(=O)c1cccc([N+](=O)[O-])c1)c1ccc(O)cc1 | 5 | 0 | -6 | 14
CC(C)C(=O)N1CCC2(CC1)Oc1ccc(Cl)cc1C(=O)C21CC(c2ccccc2)=NO1 (stereo unspecified) | 4 | 57* | 3 | 2
CCOc1cccc(/C=N/Nc2ccc(S(=O)(=O)N(CC)CC)cn2)c1O | -9 | -5 | -8 | 57*
